Results taken from PubChem BioAssay (NCATS).
Results filed as inconclusive are left out. Active and inactive are the calls of the source. Unless noted, calls follow the shape of the dose curve; as a rule, active = well fitted curve in the direction sought with a large enough effect; inconclusive = small, poorly fitted or top-dose-only effect, or another doubt; inactive = no such curve, though single readings can be large; an effect the other way counts as inactive or inconclusive.

What was measured:
[1] = biological target: Luciferin 4-monooxygenase (Photinus pyralis) (UniProt P08659); assay: Biochemical firefly luciferase enzyme assay for NPC (AID 624030);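 also: purified P. pyralis luciferase at 10 nM with luciferin and ATP substrate; 0% = DMSO and -100% = full luciferase inhibition by PTC124 control; nearly all actives have a fitted effect of over 70% in size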
Chain of Luciferin 4-monooxygenase (Photinus pyralis) (P08659 whole entry, looked up): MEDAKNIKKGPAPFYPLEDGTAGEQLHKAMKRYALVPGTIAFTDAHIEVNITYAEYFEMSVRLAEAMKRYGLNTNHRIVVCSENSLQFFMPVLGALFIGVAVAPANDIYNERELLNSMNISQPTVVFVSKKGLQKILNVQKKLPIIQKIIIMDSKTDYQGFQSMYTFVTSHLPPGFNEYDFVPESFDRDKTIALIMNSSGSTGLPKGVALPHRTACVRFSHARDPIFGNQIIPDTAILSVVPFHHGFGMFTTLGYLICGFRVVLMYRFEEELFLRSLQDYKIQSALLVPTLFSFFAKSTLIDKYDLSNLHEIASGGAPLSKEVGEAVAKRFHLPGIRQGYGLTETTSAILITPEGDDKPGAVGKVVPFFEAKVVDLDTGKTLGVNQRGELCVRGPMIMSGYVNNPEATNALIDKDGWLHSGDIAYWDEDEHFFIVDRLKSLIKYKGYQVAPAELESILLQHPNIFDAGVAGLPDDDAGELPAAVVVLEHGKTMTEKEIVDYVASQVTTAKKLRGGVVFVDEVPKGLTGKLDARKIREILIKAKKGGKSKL
Method in brief: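 Purified P. pyralis luciferase at 10 nM in 50 mM Tris Acetate (final), luminescence read within 5 minutes of enzyme addition to compounds. Activity normalised to PTC124 versus DMSO; concentration-response curves classed by r2, magnitude and activity.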

[2] = S16 Schwann cell PMP22 intronic element firefly luciferase assay (AID 624032);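 also: plate controls were DMSO for no effect and PTC124 positive control mean for full effect; nearly all actives have a fitted effect of over 30% in size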
Method in brief: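 Rat S16 Schwann cells stably carrying firefly luciferase driven by a PMP22 intronic element, in 10% FBS, treated 24 h at 37 C. ONE-Glo luminescence normalized to PTC124 control and DMSO (0%); curves classed by r2, magnitude and activity.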

[3] = S16 Schwann cell PMP22 intronic element beta-lactamase assay (AID 624044; calls by dose curve;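 also: 0% = DMSO and -100% = potassium clavulanate positive control; nearly all actives have a fitted effect of over 15% in size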); details: S16 rat Schwann cells, PMP22 element beta-lactamase FRET, 24 h; ratio activity, negative = inhibition: at 38.3 µM (top of the series)
Method in brief: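 Rat S16 Schwann cells with beta-Lac driven by a PMP22 intronic element, compound-treated 24 h at 37 °C. LiveBLAzer FRET B/G read: 460 nm normalized to potassium clavulanate vs DMSO; 535 nm FRET as viability; concentration-effect curves classified.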

[4] = qHTS profiling for inhibitors of Plasmodium falciparum proliferation (AID 504749); also: nearly all actives have a fitted effect of over 60% in size; also: potency is read from the fitted curve at half-maximal effect;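 as to activity, negative = inhibition: 0% = DMSO vehicle and full inhibition = artemisinin control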; details: P. falciparum in erythrocytes, SYBR Green DNA, 72 h; at 28.7 µM (top of the series); parasite line B
Method in brief: (§1)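 Readout was DNA-dye fluorescence from lysed cultures, ex 485/em 535 nm. Parasitized red cells had grown 72 h with compound; data scaled between 0.29 uM artemisinin and DMSO wells and corrected using vehicle-only plates.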

[5] = system: 7G8; assay: as above; details: P. falciparum in erythrocytes, SYBR Green DNA, 72 h; series mostly up to 28.7 µM
Method in brief: as §1

[6] = system: AA1029; assay: as above; details: P. falciparum in erythrocytes, SYBR Green DNA, 72 h; series mostly up to 28.7 µM
Method in brief: as §1

[7] = system: ATS189; assay: as above; details: P. falciparum in erythrocytes, SYBR Green DNA, 72 h; series mostly up to 28.7 µM
Method in brief: as §1

[8] = system: ATS95; assay: as above; details: P. falciparum in erythrocytes, SYBR Green DNA, 72 h; series mostly up to 28.7 µM
Method in brief: as §1

[9] = system: C2A; assay: as above; details: P. falciparum in erythrocytes, SYBR Green DNA, 72 h; series mostly up to 28.7 µM
Method in brief: as §1

[10] = system: CP185; assay: as above; details: P. falciparum in erythrocytes, SYBR Green DNA, 72 h; series mostly up to 28.7 µM
Method in brief: as §1

[11] = system: CP192; assay: as above; details: P. falciparum in erythrocytes, SYBR Green DNA, 72 h; series mostly up to 28.7 µM
Method in brief: as §1

[12] = system: CP194; assay: as above; details: P. falciparum in erythrocytes, SYBR Green DNA, 72 h; series mostly up to 28.7 µM
Method in brief: as §1

[13] = system: CP201; assay: as above; details: P. falciparum in erythrocytes, SYBR Green DNA, 72 h; series mostly up to 28.7 µM
Method in brief: as §1

[14] = system: CP203; assay: as above; details: P. falciparum in erythrocytes, SYBR Green DNA, 72 h; series mostly up to 28.7 µM
Method in brief: as §1

[15] = system: CP211; assay: as above; details: P. falciparum in erythrocytes, SYBR Green DNA, 72 h; series mostly up to 28.7 µM
Method in brief: as §1

[16] = system: CP215; assay: as above; details: P. falciparum in erythrocytes, SYBR Green DNA, 72 h; series mostly up to 28.7 µM
Method in brief: as §1

[17] = system: CP217; assay: as above; details: P. falciparum in erythrocytes, SYBR Green DNA, 72 h; series mostly up to 28.7 µM
Method in brief: as §1

[18] = system: CP238; assay: as above; details: P. falciparum in erythrocytes, SYBR Green DNA, 72 h; series mostly up to 28.7 µM
Method in brief: as §1

[19] = system: CP247; assay: as above; details: P. falciparum in erythrocytes, SYBR Green DNA, 72 h; series mostly up to 28.7 µM
Method in brief: as §1

[20] = system: CP252; assay: as above; details: P. falciparum in erythrocytes, SYBR Green DNA, 72 h; series mostly up to 28.7 µM
Method in brief: as §1

[21] = system: CP256; assay: as above; details: P. falciparum in erythrocytes, SYBR Green DNA, 72 h; series mostly up to 28.7 µM
Method in brief: as §1

[22] = system: CP262; assay: as above; details: P. falciparum in erythrocytes, SYBR Green DNA, 72 h; series mostly up to 28.7 µM
Method in brief: as §1

[23] = system: CP265; assay: as above; details: P. falciparum in erythrocytes, SYBR Green DNA, 72 h; series mostly up to 28.7 µM
Method in brief: as §1

[24] = system: CP266; assay: as above; details: P. falciparum in erythrocytes, SYBR Green DNA, 72 h; series mostly up to 28.7 µM
Method in brief: as §1

[25] = system: CP269; assay: as above; details: P. falciparum in erythrocytes, SYBR Green DNA, 72 h; series mostly up to 28.7 µM
Method in brief: as §1

[26] = system: CP297; assay: as above; details: P. falciparum in erythrocytes, SYBR Green DNA, 72 h; series mostly up to 28.7 µM
Method in brief: as §1

[27] = system: CP305; assay: as above; details: P. falciparum in erythrocytes, SYBR Green DNA, 72 h; series mostly up to 28.7 µM
Method in brief: as §1

[28] = system: CP315; assay: as above; details: P. falciparum in erythrocytes, SYBR Green DNA, 72 h; series mostly up to 28.7 µM
Method in brief: as §1

[29] = system: CP325; assay: as above; details: P. falciparum in erythrocytes, SYBR Green DNA, 72 h; series mostly up to 28.7 µM
Method in brief: as §1

[30] = system: CP329; assay: as above; details: P. falciparum in erythrocytes, SYBR Green DNA, 72 h; series mostly up to 28.7 µM
Method in brief: as §1

[31] = system: DIV14; assay: as above; details: P. falciparum in erythrocytes, SYBR Green DNA, 72 h; series mostly up to 28.7 µM
Method in brief: as §1

[32] = system: Dd2; assay: as above; details: P. falciparum in erythrocytes, SYBR Green DNA, 72 h; series mostly up to 28.7 µM
Method in brief: as §1

[33] = system: ECU; assay: as above; details: P. falciparum in erythrocytes, SYBR Green DNA, 72 h; series mostly up to 28.7 µM
Method in brief: as §1

[34] = system: FAB9; assay: as above; details: P. falciparum in erythrocytes, SYBR Green DNA, 72 h; series mostly up to 28.7 µM
Method in brief: as §1

[35] = system: ICS; assay: as above; details: P. falciparum in erythrocytes, SYBR Green DNA, 72 h; series mostly up to 28.7 µM
Method in brief: as §1

[36] = system: JCK; assay: as above; details: P. falciparum in erythrocytes, SYBR Green DNA, 72 h; series mostly up to 28.7 µM
Method in brief: as §1

[37] = system: P94_40; assay: as above; details: P. falciparum in erythrocytes, SYBR Green DNA, 72 h; series mostly up to 28.7 µM
Method in brief: as §1

[38] = system: PC49; assay: as above; details: P. falciparum in erythrocytes, SYBR Green DNA, 72 h; series mostly up to 28.7 µM
Method in brief: as §1

[39] = system: SC27B; assay: as above; details: P. falciparum in erythrocytes, SYBR Green DNA, 72 h; series mostly up to 28.7 µM
Method in brief: as §1

[40] = system: TAB113; assay: as above; details: P. falciparum in erythrocytes, SYBR Green DNA, 72 h; series mostly up to 28.7 µM
Method in brief: as §1

[41] = biological target: Mitogen-activated protein kinase 10 (Mus musculus) (UniProt Q61831); assay: JNK3 AlphaScreen Assay (AID 530; active = well fitted curve in either direction with a large enough effect, not every such curve was filed as active;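 also: kinase came from lysate of stimulated human HepG2 cells; signal reports phosphorylation of biotinylated GST-cJun 1-79 at Ser73 with 10 µM ATP; % is scaled to controls: 0 for no effect and ±100 for the full control effect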)
Method in brief: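 qHTS format: compounds tested as titrations against IL-1beta/TNF-alpha-activated HepG2 lysate JNK3 with biotin-GST-cJun substrate and 10 uM ATP at room temperature. Loss of anti-phospho-cJun AlphaScreen signal indicates inhibition.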

[42] = biological target: 3',5'-cyclic-AMP phosphodiesterase 4B (Homo sapiens) (UniProt Q07343); assay: qHTS Assay for Inhibitors of PDE-IV (AID 607; active = well fitted activation curve with a large enough effect in the main read-out, with a control signal flat, not every such curve was filed as active; also: % of control where 0% means no effect)
Chain of 3',5'-cyclic-AMP phosphodiesterase 4B (Homo sapiens) (Q07343 whole entry, looked up): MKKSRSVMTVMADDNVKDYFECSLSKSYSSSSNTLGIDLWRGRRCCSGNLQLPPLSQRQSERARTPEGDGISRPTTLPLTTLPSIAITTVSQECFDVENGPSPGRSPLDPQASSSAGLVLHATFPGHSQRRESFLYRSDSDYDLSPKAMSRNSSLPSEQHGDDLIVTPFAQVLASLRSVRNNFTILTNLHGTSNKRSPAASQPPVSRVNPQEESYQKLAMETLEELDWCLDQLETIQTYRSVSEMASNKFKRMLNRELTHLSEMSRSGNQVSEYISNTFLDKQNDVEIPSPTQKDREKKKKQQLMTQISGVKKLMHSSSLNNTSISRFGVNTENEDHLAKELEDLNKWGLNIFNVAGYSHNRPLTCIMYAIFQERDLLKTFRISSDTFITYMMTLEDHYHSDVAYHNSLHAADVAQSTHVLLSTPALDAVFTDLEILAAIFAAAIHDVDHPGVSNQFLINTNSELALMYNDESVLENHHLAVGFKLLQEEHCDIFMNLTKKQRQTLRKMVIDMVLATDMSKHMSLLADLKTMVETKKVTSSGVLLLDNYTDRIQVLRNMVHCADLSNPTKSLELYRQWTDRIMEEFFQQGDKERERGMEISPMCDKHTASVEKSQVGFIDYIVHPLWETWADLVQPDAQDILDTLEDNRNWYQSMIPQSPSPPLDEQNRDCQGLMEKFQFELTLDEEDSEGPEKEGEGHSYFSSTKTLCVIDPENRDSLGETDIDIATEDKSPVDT
Method in brief: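 Cell-based read-out of cAMP via a modified cyclic nucleotide-gated channel and membrane potential dye (535/590 nm) in HEK293 cells expressing PDE4 endogenously. Compounds tested up to 22.9 uM final; 100 uM RO 20-1724 reference.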

[43] = biological target: Cytochrome P450 3A4 (Homo sapiens) (UniProt P08684); assay: qHTS Assay for Activators of Cytochrome P450 3A4 (AID 885); also: nearly all actives have a fitted effect of over 65% in size
Chain of Cytochrome P450 3A4 (Homo sapiens) (P08684 whole entry, looked up): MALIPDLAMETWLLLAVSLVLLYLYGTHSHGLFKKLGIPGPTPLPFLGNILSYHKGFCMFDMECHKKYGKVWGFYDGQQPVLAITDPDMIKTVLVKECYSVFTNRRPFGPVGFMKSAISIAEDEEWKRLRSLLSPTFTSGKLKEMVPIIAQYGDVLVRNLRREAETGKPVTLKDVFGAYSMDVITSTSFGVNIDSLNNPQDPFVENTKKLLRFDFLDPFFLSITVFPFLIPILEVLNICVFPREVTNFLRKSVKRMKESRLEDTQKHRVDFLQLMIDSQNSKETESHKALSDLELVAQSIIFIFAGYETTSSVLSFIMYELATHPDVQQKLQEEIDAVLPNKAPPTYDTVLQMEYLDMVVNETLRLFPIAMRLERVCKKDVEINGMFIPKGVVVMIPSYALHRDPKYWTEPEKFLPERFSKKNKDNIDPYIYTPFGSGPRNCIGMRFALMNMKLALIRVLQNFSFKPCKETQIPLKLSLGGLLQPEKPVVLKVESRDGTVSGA
Method in brief: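 Signal was normalized against complete inhibition by 57 uM ketoconazole. The reaction used 20nM CYP3A4 with 25uM Luciferin-PPXE, 10-min compound preincubation and a 60-min NADPH-supported step at RT.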

Oc1cc2cc(CCN3CCN(c4nsc5ccccc45)CC3)c(Cl)cc2[nH]1
active: Potency [5] 6.31 µM | Potency [19] 10 µM | Potency [31] 6.75 µM | Potency [35] 6.31 µM
inactive: Potency [1] | Potency [2] | Potency [3] | activity, negative = inhibition [4] -29.2% | Potency [6] | Potency [7] | Potency [8] | Potency [9] | Potency [10] | Potency [11] | Potency [12] | Potency [13] | Potency [14] | Potency [15] | Potency [16] | Potency [17] | Potency [18] | Potency [20] | Potency [21] | Potency [22] | Potency [23] | Potency [24] | Potency [25] | Potency [26] | Potency [27] | Potency [28] | Potency [29] | Potency [30] | Potency [32] | Potency [33] | Potency [34] | Potency [36] | Potency [37] | Potency [38] | Potency [39] | Potency [40]

COC(=O)[C@H]1C[C@@H]1[C@H](NC(=O)c1cnccn1)c1ccccc1
inactive: Potency [41] | Potency [42] | Potency [43]
